# Measurements from article PMC4336329 (PLoS ONE, 2015).
# Out of some 310,000 compounds screened, about 14,000 (4.5%) showed an effect of 50% or more. The effect is printed as a negative number. Only a selection was taken, and strong results are over-represented in it overall.
# Molecular target: human ether-à-go-go-related gene (hERG) potassium channel (human, UniProt Q12809)
# Assay: primary screen, population patch clamp on CHO cells stably expressing hERG; higher = less effect of the substance
# 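Further: peak tail current of the secondary pulse compared with the same well before compound.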
# human ether-à-go-go-related gene (hERG) potassium channel, sequence (Q12809 whole entry, looked up): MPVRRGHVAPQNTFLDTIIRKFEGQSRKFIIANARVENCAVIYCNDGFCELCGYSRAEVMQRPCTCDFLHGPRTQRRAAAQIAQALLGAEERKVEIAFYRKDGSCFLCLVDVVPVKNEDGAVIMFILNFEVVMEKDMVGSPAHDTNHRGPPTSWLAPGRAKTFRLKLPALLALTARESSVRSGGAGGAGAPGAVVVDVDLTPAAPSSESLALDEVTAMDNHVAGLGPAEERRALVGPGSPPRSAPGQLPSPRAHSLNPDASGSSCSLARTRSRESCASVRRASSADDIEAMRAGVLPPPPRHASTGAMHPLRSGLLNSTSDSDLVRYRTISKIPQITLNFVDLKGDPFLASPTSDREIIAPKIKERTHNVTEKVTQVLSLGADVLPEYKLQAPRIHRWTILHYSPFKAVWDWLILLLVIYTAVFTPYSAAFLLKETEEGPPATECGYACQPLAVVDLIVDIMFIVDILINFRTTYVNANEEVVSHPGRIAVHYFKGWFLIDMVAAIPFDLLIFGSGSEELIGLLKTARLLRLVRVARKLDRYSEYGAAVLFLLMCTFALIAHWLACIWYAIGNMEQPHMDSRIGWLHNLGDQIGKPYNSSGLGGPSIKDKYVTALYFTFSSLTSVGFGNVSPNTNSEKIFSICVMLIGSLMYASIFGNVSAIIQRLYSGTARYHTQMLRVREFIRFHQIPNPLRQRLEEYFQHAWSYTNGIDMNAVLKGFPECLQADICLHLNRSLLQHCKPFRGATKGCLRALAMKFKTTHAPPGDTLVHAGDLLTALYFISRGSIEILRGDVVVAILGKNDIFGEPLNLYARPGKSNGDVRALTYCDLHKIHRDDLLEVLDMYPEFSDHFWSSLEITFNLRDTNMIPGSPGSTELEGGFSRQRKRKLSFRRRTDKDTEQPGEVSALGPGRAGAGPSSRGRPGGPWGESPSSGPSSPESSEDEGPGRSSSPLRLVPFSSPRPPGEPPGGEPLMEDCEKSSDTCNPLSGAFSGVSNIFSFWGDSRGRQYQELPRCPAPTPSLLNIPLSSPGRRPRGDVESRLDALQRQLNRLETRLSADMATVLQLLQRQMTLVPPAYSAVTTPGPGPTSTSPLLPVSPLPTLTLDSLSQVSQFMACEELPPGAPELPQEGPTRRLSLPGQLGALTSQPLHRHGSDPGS
row,SMILES,"hERG current change (%, negative = inhibition) at 10uM"
1,Cc1ccc(-n2ncc3c2CCCC3NC(=O)c2csnn2)cc1C (stereo not shown),-33.2%
2,COc1ccccc1NC(=O)c1c(C)oc2c1CCCC2,4.78%
3,O=C(Nc1ccc(N2CCOCC2)cc1)c1cc2ccccc2o1,4.38%
4,Cc1ccccc1OCC(O)CN1CCN(CC(O)COc2ccccc2C)C(C)C1.O=C(O)C(=O)O (stereo not shown),-70.8%
5,CCc1c(C)c(C#N)c2nc3ccccc3n2c1Nc1c(C)n(C)n(-c2ccccc2)c1=O,-5.49%
6,COc1ccc(CNC(=O)C2CCCN(Cc3nc(-c4cccc(C)c4)oc3C)C2)cc1 (stereo not shown),-63.8%
7,CSCC[C@H](NC(=O)OC(C)(C)C)c1nnc(SCC(=O)Nc2c(C)cccc2C)o1,-14.5%
8,COc1ccc(Cc2noc(CN3CCNC(=O)CC3)n2)cc1OC,6.36%
9,Cc1cccc2c(=O)cc(C(F)(F)F)[nH]c12,13.8%
10,CCC(C)(C)n1nnnc1C(c1ccc(OC)c(OC)c1)N1CCN(c2ccccc2)CC1 (stereo not shown),-39.5%
11,COc1ccc(CC2(CO)CCN(Cc3ccncc3)CC2)cc1,-21.2%
12,CN(C(=O)c1ccc(NC(=O)Cc2ccc(NC(=O)C3CCN(C(=O)CCc4ccccc4)CC3)cc2)cc1)C1CC1,9.51%
13,CCOC(=O)c1c(NC(=O)Nc2ccc(C)cc2)sc2c1CCN(C)C2,-47.6%
14,CCN(CC)CCNC(=O)CCc1c(C)nc2c(c(C)nn2-c2ccc(C)cc2)c1C,-55.4%
15,COc1cnc(-c2ccccn2)nc1Oc1ccccc1,-72.8%
16,CN(C)CCN(C(=O)CN1C(=O)c2ccccc2C1=O)c1nc2cc3c(cc2s1)OCCO3.Cl,-53.8%
17,CN(C)S(=O)(=O)c1cc(NC(=O)Cn2ccsc2=N)ccc1Cl.Cl,-56.3%
18,O=C1CC(N2CCN(Cc3ccc(Cl)cc3)CC2)C(=O)N1CCc1ccccc1 (stereo not shown),-37.4%
19,O=C(N[C@@H]1CCC(=O)N(CC[C@H](Sc2ccc(Br)cc2)c2ccccc2)CC1)OCc1ccccc1,0.417%
20,O=c1[nH]c(=O)n(Cc2ccco2)c(O)c1C=NC1CC1,9.35%
21,C=C(C)CSc1nnc2n(C)c(=O)c3c4c(sc3n12)CCC4,-21.6%
22,COc1ccc(S(=O)(=O)NCC2CCCN(C(=O)CCC(F)(F)F)C2)cc1 (stereo not shown),2.06%

row,SMILES,"hERG current change (%, negative = inhibition) at 10uM"
1,O=C(NCc1ccccc1)c1ccc(CS(=O)(=O)Cc2ccccc2F)o1,-5.62%
2,COc1ccccc1C(=O)OCn1nnc2ccccc2c1=O,-1.17%
3,CN(C(=O)CSc1nnc(C2CC2)n1C1CC1)C1(C#N)CCCCC1,-5.85%
4,CCOc1ccccc1CN1CCC(n2nccc2NC(=O)CCc2ccccc2)CC1,-38.6%
5,CCN1C(=NCCOC)N[C@@H](CCc2ccccc2)[C@H](C(=O)OC)[C@H]1C,-1.21%
6,O=C(N/N=C/c1ccccn1)c1ccccc1,2.75%
7,COc1ccccc1N1CCN(CCN2C(=O)CC(=C3c4ccccc4-c4ccccc43)C2=O)CC1.Cl,0.408%
8,CCN(CC(=O)Nc1ccccc1OC)C(=O)CSCc1ccc(C)cc1,-2.36%
9,COc1ccc(C(=O)Nn2c(SCC(=O)NCC3CCCO3)nc3ccccc3c2=O)cc1 (stereo not shown),2.75%
10,O=C(C1CCN(c2ncnc3c2sc2cccc(F)c23)CC1)N1CCCC1,-19.7%
11,COc1ccc(C(=O)C[n+]2ccc3c(c2)nc(-c2cc(OC)c(OC)cc2OC)n3C)cc1.[Br-],6.93%
12,O=C(CSCc1cccc(F)c1)N1CCN(c2ccccc2)CC1,-19.2%
13,COc1ccc(Cl)cc1NC(=O)CN(C)C(=O)c1cn(-c2ccccc2)nc1-c1cccnc1,-59.9%
14,Cc1occc1C(=O)NC1CCCN(Cc2ccc(Cl)cc2)C1 (stereo not shown),-38.4%
15,O=C(c1ccccn1)N1N=C2/C(=C/c3ccccc3)CCCC2C1c1ccccc1 (stereo not shown),-37.1%
16,CCN(CC)C(=O)CC(c1ccc(F)cc1)c1ccc(OC)cc1 (stereo not shown),-25.1%
17,CCCCn1c(=O)[nH]c(=O)c2c1nc(-c1cc(Cl)c(OC)c(OC)c1)n2C,16.2%
18,Cc1c(Nc2c3ccccc3nc3ccccc23)c(=O)n(-c2ccccc2)n1C,-71%
19,CCCCC(=O)N1C/C=C\[C@H](c2ccc(OC)cc2)N(Cc2ccc(F)cc2)C(=O)[C@@H]1C,-68.6%
20,CC(=O)Nc1ccc(OCCC[n+]2ccccc2)cc1.[Cl-],40.4%
21,CC(Oc1ccc(Cl)cc1Cl)C(=O)NCCCn1ccnc1 (stereo not shown),-28%
22,CC(=O)c1ccc2c(c1)C1C(Cl)C(Sc3ccccc3[N+](=O)[O-])CC1C(c1ccccc1)N2 (stereo not shown),15.1%

row,SMILES,"hERG current change (%, negative = inhibition) at 10uM"
1,CCOc1ccc(C(Nc2ccc(C)cc2)P2(=O)OCC(C)(C)CO2)cc1 (stereo not shown),4.67%
2,COc1cc(SC)ccc1C(=O)OCc1nc2ccsc2c(=O)[nH]1,-30.6%
3,CC1CN(C(=O)/C=C/c2ccc(SC(F)F)cc2)CC(C)O1 (stereo not shown),-59.6%
4,O=C(Nc1ccccc1C(F)(F)F)N1CCN(c2ccccn2)CC1,9.98%
5,O=C(C1CC(=O)N(c2ccccc2)C1)N1CCCCCC1 (stereo not shown),13%
6,CSc1ccc(CN(C)C(=O)CSCC(=O)Nc2cc(C)on2)cc1,6.59%
7,CCN(CC(=O)Nc1ccc(NC(C)=O)cc1)C(=O)c1cc(-c2ccccc2)nn1-c1ccccc1,8.43%
8,Cc1cc(C(=O)CCl)c(C)n1-c1cccc(S(=O)(=O)N2CCOCC2)c1,-77.4%
9,O=C(c1ccc2c(c1)OCCO2)C1CCN(C(=O)c2ccc(F)c(F)c2)CC1,-15.7%
10,CCOCC(=O)N1CCN(c2ccc(F)cc2)CC1,-15.9%
11,C/C(CC(=O)NCc1ccco1)=N\NC(=O)c1ccc(Cl)cc1Cl,8.44%
12,COc1ccccc1CCNC(=O)CN1C(=O)NC2(CCCC2)C1=O,-9.26%
13,Cc1ccc(NC(=O)COC(=O)CCc2c[nH]c(=O)[nH]2)cc1,1.45%
14,CCn1c(=O)c(C(=O)NCCc2ccccc2)c(O)c2ccccc21,19.7%
15,CCOCCCN(C)C1CCN(C(=O)c2oc3ccccc3c2NC(=O)c2ccc([N+](=O)[O-])cc2)CC1,-75.9%
16,CC1CC(C)CN(CCCNC(=O)C2CCN(c3ncnc4c3sc3cccc(F)c34)CC2)C1 (stereo not shown),-65.8%
17,C1CCCCC1.OCCN1CCN(C2Cc3cc(Cl)ccc3Sc3ccc(Cl)cc32)CC1 (stereo not shown),9.86%
18,COc1ccc(C2CC3(CC(C)(C)NC(=S)N3)Oc3cc(O)cc(C)c32)cc1 (stereo not shown),14.6%
19,CCCc1cc(C(=O)N2CCCC(N3CCN(c4ccc(F)cc4)CC3)C2)no1 (stereo not shown),-73%
20,O=C(NCCCn1ccnc1)/C(=C\c1cccnc1)NC(=O)c1ccccc1F,-17.7%
21,Cc1sc(NC(=O)c2ccco2)c(C(c2ccc(F)cc2)N2CCN(C)CC2)c1C (stereo not shown),-68.1%
22,COc1cc(C(=O)N2CCN(C(=O)C(Cc3cc(C)ccc3C)NC(C)=O)CC2)cc(OC)c1OC (stereo not shown),-14.4%

row,SMILES,"hERG current change (%, negative = inhibition) at 10uM"
1,Cc1cccc(-c2nc(CS(=O)CC(=O)NC3CCCCC3)c(C)o2)c1 (stereo not shown),-3.93%
2,COc1cccc2cc(C(=O)NCCC3=CCCCC3)c(=O)oc12,2.79%
3,CCCCOCCCNC(=O)N[C@H](C(=O)OC)C(C)C,10.7%
4,COc1ccc(C(=O)N2CCc3cc(OC)c(OC)cc3C2c2ccc(OC)c(OC)c2)cc1OC (stereo not shown),1.43%
5,CCN(CC)S(=O)(=O)c1cccc(-c2n[nH]c(=S)n2/N=C/c2ccc(C(=O)OC)cc2)c1,-34%
6,COc1ccccc1/C=C1\C(=O)Nc2ccccc21,2.99%
7,COc1ccc(CCNC/C=C/c2ccccc2)cc1.Cl,-51.4%
8,CCOC(=O)C1CCN(c2cc(C)nc3ccc(OC)cc23)CC1,-73.8%
9,O=C(NCC(c1cccs1)N1CCOCC1)C1CCN(S(=O)(=O)c2c(Cl)cccc2Cl)CC1 (stereo not shown),-27.3%
10,O=C(CNC(=O)c1ccccc1F)OCc1nc2ccccc2s1,20.6%
11,Cc1ccc(-n2c(SCc3ccc(C#N)cc3)nnc2-c2ccccn2)cc1,-48.7%
12,COc1ccc(/C=N/NC(=O)c2ccoc2C)cc1OC,-9.75%
13,CCOCCNC(=O)c1ccc2c3c(cccc13)CC2,3.39%
14,CSc1ccc(S(=O)(=O)NCC(=O)OCC(=O)N2CCCC2=O)cc1[N+](=O)[O-],-9.51%
15,O=C(CNC(=O)c1cc2c(n(-c3ccccc3)c1=O)CCCC2=O)c1ccccc1,-38.5%
16,O=C(O)c1cc([N+](=O)[O-])ccc1N1CCC(Cc2ccccc2)CC1,-4.42%
17,CC(C)[C@H](NC(=O)OCc1ccccc1)C(=O)OCC(=O)N1CCN(c2ccc(F)cc2)CC1,-75.3%
18,COCC(=O)NC1CC(C)(C)Cc2c1cnn2-c1ccc(F)cc1 (stereo not shown),-64.9%
19,Cc1ccc(OCC(=O)NNC(=O)C2CCN(c3ncccn3)CC2)cc1,-18.6%
20,Cc1ccc(-n2[nH]c(C)c(C=Nc3ccc(S(=O)(=O)N4CCOCC4)cc3)c2=O)c(C)c1,-7.6%
21,Cc1cnc(C(=O)OCC(=O)N(C)CC(=O)Nc2ccccc2Cl)cn1,-2.14%
22,COC(=O)c1ccc(OC(=O)CCN2c3ccccc3Sc3ccccc32)cc1,8.91%
